# CDC25B CDK2 inh: primary biochemical HTRF screen for blockers of M-phase inducer phosphatase 2 binding to CDK2/cyclin A; 0.72% of 94,000 active; HTRF CDC25B-CDK2/CyclinA binding, anti-His/anti-Flag; hits give high values; P30305+P24941; AID 1259370, 2018; z-score (concentration not given with the values); in the data active = z-score above about 3.2
# HIV TAR-Tat: TAR RNA-Tat peptide displacers, HIV-1, primary screen, biochemical, FRET, FAM/TAMRA-labeled Tat | HIV-1 TAR RNA, Tat peptide displacement FRET; hits give high values | z-score (concentration not given with the values) | 0.6% of 100,000 active | AID 1259389, 2018; active = z-score of 3 or more in at least 2 runs
# Starred values were filed as active, the others as inactive; x = no result given. Compounds with a hit are over-represented: about 0.86% of the library has one in this group of screens.
SMILES,CDC25B CDK2 inh,HIV TAR-Tat
CCOc1ccc(N2CSC3=C(C#N)C(c4cccs4)CC(=O)N3C2)cc1 (stereo not drawn),4*,-1.7
COc1ccc(C)cc1S(=O)(=O)Nc1cccc(N2CCCS2(=O)=O)c1,x,0.89
O=[N+]([O-])c1ccc(/C=C/C2Oc3ccccc3C3CC(c4cccs4)=NN23)o1 (stereo not drawn),1.5,13*
COCCN(Cc1cccs1)S(=O)(=O)c1ccc2c(c1)NC(=O)CCS2,x,0.66
c1ccc(CC2CCN(Cc3nnc(-c4ccc5c(c4)OCO5)o3)CC2)cc1,-3.7,-0.06
O=C(CCCn1c(=O)c2cccn2c2ccccc21)NCCc1cccs1,x,2.3
COCCSc1ncc(CO)n1Cc1ccccc1,x,0.88
O=C(C1=Cc2ccccc2OC1)N1CCCC1,x,1.6
CC(C)n1cnc2cc(NCc3ccco3)ccc21,7.8*,0.19
COc1cc(CN2CCN(Cc3ccc4c(c3)OCO4)CC2)cc(OC)c1OC,1.1,x
Oc1ccc2ccccc2c1C1Nc2cccc3cccc(c23)N1,-1,15*
CCOc1ccc(C2C3=C(Nc4nc(N)[nH]c(=O)c42)c2ccccc2C3=O)cc1 (stereo not drawn),14*,2.4
Fc1ccccc1CN1C2=NCCCN2c2ccccc21,-0.68,0.39
Cc1cc(C)c(S(=O)(=O)Nc2ccc[nH]c2=O)c(C)c1,9.4*,-1.9
CCOc1ccc(Nc2nc(-c3ccccn3)cs2)cc1,19*,x
O=C(c1ccc(-n2ccc3ccccc32)s1)N1CCN(c2ccccc2)CC1,x,0.64
CC(=O)NS(=O)(=O)c1ccc(NC(=O)CCN2C(=O)/C(=C/c3ccccc3)SC2=S)cc1,-2.5,x
O=C(Nc1ccc2c(c1)OCCO2)C1CCN(S(=O)(=O)c2ccc3[nH]c(=O)ccc3c2)CC1,x,1.2
COc1ccc2oc(=O)c(-c3csc(Nc4ccccc4)n3)cc2c1,-2.1,x
CN(C)c1ccc(C2Nc3ccccc3NC3=C2C(=O)CC(c2cccs2)C3)cc1 (stereo not drawn),7.4*,0.13
CCc1ccc(NC(=O)Nc2c(C)nc3nc[nH]n3c2=O)cc1,x,-0.03
O=C(CN1C(=O)c2cccc3cccc1c23)NCc1ccccn1,-0.95,0.42
Cc1ccc(C2CC(=O)N3CN(CCc4ccccc4)CSC3=C2C#N)cc1 (stereo not drawn),2.7,-0.62
CCOC(=O)c1cc(-c2ccc(S(=O)(=O)Nc3ccc(Br)c(C)c3)s2)on1,x,-0.82
COc1ccc(CN2CSC3=C(C#N)C(c4ccc(Cl)cc4)CC(=O)N3C2)cc1 (stereo not drawn),3.8*,-0.55
SMILES,CDC25B CDK2 inh,HIV TAR-Tat
O=[N+]([O-])c1ccc(N2CCN(c3ccccc3)CC2)s1,x,3.5
O=C(O[C@@H]1Cc2c(O)cc(O)cc2O[C@@H]1c1cc(O)c(O)c(O)c1)c1cc(O)c(O)c(O)c1,x,25*
O=C(Nc1ccc(N2CCOCC2)cc1)C1=Cc2ccccc2OC=C1,-0.7,-0.12
Cc1nc2cc(Nc3nnc(-c4ccc(Cl)cc4)c4ccccc34)ccc2n1C,14*,x
Oc1ccc(-c2nc(-c3cccs3)c(-c3cccs3)[nH]2)cc1,19*,-0.61
Cc1onc(-c2ccccc2)c1C(=O)O,-1.2,-0.31
O=C(O)c1cc(-c2ccccc2)nc2ccccc12,-1.3,4.1
COc1ccc(OC)c(S(=O)(=O)Nc2ccc(N3CCCS3(=O)=O)cc2)c1,x,0.9
Cc1ccc(-c2csc(-c3cc4c([nH]c3=O)CC(c3ccccc3)CC4=O)n2)cc1 (stereo not drawn),-0.21,-6.3
CC(C)CCNC(=O)c1ccc2c(=O)[nH]c3c(C(=O)NC4CCCC4)sc(=S)n3c2c1,x,8*
C=CCOC(=O)C1C(c2cccc(OC)c2)c2c([nH][nH]c2=O)CC1(C)O (stereo not drawn),1.5,1.3
O=c1cc(-c2ccc(O)c(O)c2)oc2cc(O)c([C@@H]3O[C@H](CO)[C@@H](O)[C@H](O)[C@H]3O)c(O)c12,x,26*
O=C(c1ccc(Cn2c(=O)c(=O)[nH]c3cccnc32)cc1)N1CCN(C(=O)c2ccco2)CC1,x,1.3
O=C(Cc1csc(-c2ccccc2)n1)Nc1nc(-c2ccccc2)cs1,0.55,0.46
N#Cc1cc2c(=O)n3ccccc3nc2n(Cc2ccc3c(c2)OCO3)c1=O,-1.2,0.65
CCc1nn(CCCC(=O)NCCCN2CCN(C)CC2)c(=O)c2cc3oc(C)cc3n12,0.71,0.23
COCCN1C(=O)c2ccc(-c3ccco3)n2CC1(C)C(=O)NC1CCCC1 (stereo not drawn),x,0.34
CCOC(=O)C1CCN(c2ncnc3sc(C(=O)O)c(C)c23)CC1,x,16*
NC(=O)c1cccc2c1NC(C(=O)O)C1CC=CC21 (stereo not drawn),0.33,27*
Cc1nc(Oc2ccc3cnccc3c2)c2c3c(sc2n1)CCCC3,x,0.8
CCC(=O)N1CCc2cc(Br)cc(S(=O)(=O)NCC3CCCN3CC)c21 (stereo not drawn),4.5*,x
Cc1oc2cc3c(C#N)c(C)oc3cc2c1C#N,-1.9,x
O=S(=O)(c1ccc(-c2cc(C(F)(F)F)on2)s1)N1CCC(c2ccccc2)C1 (stereo not drawn),x,1.7
O=C1O[C@H]([C@@H](O)CO)C(O)=C1O,x,0.06
Cc1cc(C)c(S(=O)(=O)Nc2ccc(O)cc2)c(C)c1,-0.75,0.57
SMILES,CDC25B CDK2 inh,HIV TAR-Tat
O=C(NCCN1CCN(c2ccccc2)CC1)Nc1ccc(F)cc1F,-2,7.7*
CC(=O)N1c2c(cc(Br)cc2S(=O)(=O)N2CCN(c3ccc(F)cc3)CC2)CC1C (stereo not drawn),1.1,1.8
CCOC(=O)c1c(NC(C)=O)c2c3c(sc2n1Cc1cn2ccccc2n1)CCCC3,x,1.7
O=C(Cn1cnc(S(=O)(=O)N2CCCCC2)c1)NC1CCCCC1,x,-0.78
CCn1c(=O)c(=O)n(CC(=O)O)c2cccnc21,1.6,0.37
NC(=O)c1ccc[n+]([C@@H]2O[C@H](COP(=O)([O-])OP(=O)(O)OC[C@H]3O[C@@H](n4cnc5c(N)ncnc54)[C@H](OP(=O)(O)O)[C@@H]3O)[C@@H](O)[C@H]2O)c1,x,1.5
CC(=O)NCCNC(=O)CCc1nc2sc3c(c2c(=O)[nH]1)CCCCC3,x,6*
COC(=O)c1sccc1NC(=O)C1CCCN(c2ncnc3onc(C)c23)C1 (stereo not drawn),x,1.7
Cc1cc(NS(=O)(=O)c2ccc(NC(=O)c3ccc(C(C)(C)C)c(Br)c3)cc2)no1,0.48,x
CC(C)Cn1cc(NC(=O)NC2CCCCC2)c2ccccc2c1=O,x,2.4
Cc1ccc(CNC(=O)NCc2c(-n3cccc3)sc3c2CCCC3)cc1,-1.2,13*
COC(=O)C1=C(C(=O)OC)SC(=C2C(=S)C(C)(C)Nc3ccc(OC)cc32)S1,-6.5,1.3
CC(C)(C)N[C@H]1CS(=O)(=O)C[C@@H]1S(=O)(=O)c1ccccc1,-0.12,19*
CSc1nc(C)cc(Nc2ccc(N3CCC(C)CC3)cc2)n1,-0.87,0.65
c1ccc(-n2nc3c(n2)-c2nonc2CC3)cc1,0.23,x
CCn1c(CN2CCCC2)nc2ccccc21,-1.1,2.4
CN(Cc1ccccc1)C(=O)Cn1cnc(S(=O)(=O)N2CCc3ccccc32)c1,x,-0.1
COc1ccccc1NC(=O)N1c2ccccc2NC2=C(C(=O)CCC2)C1c1cccs1 (stereo not drawn),x,2.6
Cc1ccc(-c2nnn3c2nc(NCc2ccco2)c2ccccc23)cc1,-2,1.2
O=C(O)c1ccc2c(c1)[C@@H]1C=CC[C@@H]1[C@H](c1cccc(C(F)(F)F)c1)N2,-0.52,x
COc1ccc(S(=O)(=O)OCC(F)([N+](=O)[O-])[N+](=O)[O-])cc1Br,4.2*,x
CCc1ccc(C2Nc3ccc(C(=O)O)cc3C3C=CCC32)cc1 (stereo not drawn),0.26,x
O=C(NCCn1cc(SCC(=O)N2CCc3ccccc32)c2ccccc21)c1c(F)cccc1F,0.38,0.87
CCOC(=O)Cn1c2ccc(Cl)cc2c2nc3ccccc3nc21,19*,0.94

# Source: PubChem BioAssay
